# From PubChem BioAssay
# LANA-H2B inh = blocks KSHV LANA binding to histone H2A/H2B; actives 0.6% (n = 320,000); inhibition, % (no concentration beside the values); cell-free LANA-H2A/H2B peptide, fluorescence polarization; in the data active = inhibition mostly above about 10%, no sharp cut-off; inactive = mostly below about 6.7%
# VLA-4 inh = inhibition in a human VLA-4 binding assay. P13612. VLA-4 expressing cells, ligand binding flow cytometry. inhibition, % (about 7 µM as worked out from the volumes in the protocol). actives 0.2% (n = 330,000). AID 2557
# GRK2 inh = human GRK2 inhibition via aptamer displacement | P25098 | bead flow cytometry, FAM-aptamer displacement from GRK2 | inhibition of aptamer binding, % at 10 µM | actives 0.59% (n = 330,000) | AID 488847;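 active = inhibition of aptamer binding above 40%, roughly 3 SD of noise, on plates passing a quality check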;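 note: median bead fluorescence of bound FAM aptamer so fluorescent compounds give negative values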
# HDAC3 inhib = inhibitors of human histone deacetylase 3; O15379; recombinant HDAC3, fluorogenic peptide/trypsin coupled, fluorescence; inhibition, % at 8.3 µM; actives 0.15% (n = 320,000); AID 2718; in the data active = inhibition above about 26%, passing the limit was not always enough; inconclusive = no clear call, values can overlap the other calls
# Pemphigus Ab inh = human desmoglein-3 autoantibody binding inhibition; P32926; DSG3-coupled beads, scFv-anti-DSG3-GFP binding, flow cytometry; stronger effect = lower value; binding (percent of control), % at 10 µM; actives 0.48% (n = 310,000); AID 588358;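 active = binding more than 3 SD below its plate's average and above zero; inconclusive = below that plate limit but binding exactly zero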;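 note: hits lower antibody fragment binding to DSG3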
# Target sequence (P32926 whole entry, looked up, the tested form may be a part): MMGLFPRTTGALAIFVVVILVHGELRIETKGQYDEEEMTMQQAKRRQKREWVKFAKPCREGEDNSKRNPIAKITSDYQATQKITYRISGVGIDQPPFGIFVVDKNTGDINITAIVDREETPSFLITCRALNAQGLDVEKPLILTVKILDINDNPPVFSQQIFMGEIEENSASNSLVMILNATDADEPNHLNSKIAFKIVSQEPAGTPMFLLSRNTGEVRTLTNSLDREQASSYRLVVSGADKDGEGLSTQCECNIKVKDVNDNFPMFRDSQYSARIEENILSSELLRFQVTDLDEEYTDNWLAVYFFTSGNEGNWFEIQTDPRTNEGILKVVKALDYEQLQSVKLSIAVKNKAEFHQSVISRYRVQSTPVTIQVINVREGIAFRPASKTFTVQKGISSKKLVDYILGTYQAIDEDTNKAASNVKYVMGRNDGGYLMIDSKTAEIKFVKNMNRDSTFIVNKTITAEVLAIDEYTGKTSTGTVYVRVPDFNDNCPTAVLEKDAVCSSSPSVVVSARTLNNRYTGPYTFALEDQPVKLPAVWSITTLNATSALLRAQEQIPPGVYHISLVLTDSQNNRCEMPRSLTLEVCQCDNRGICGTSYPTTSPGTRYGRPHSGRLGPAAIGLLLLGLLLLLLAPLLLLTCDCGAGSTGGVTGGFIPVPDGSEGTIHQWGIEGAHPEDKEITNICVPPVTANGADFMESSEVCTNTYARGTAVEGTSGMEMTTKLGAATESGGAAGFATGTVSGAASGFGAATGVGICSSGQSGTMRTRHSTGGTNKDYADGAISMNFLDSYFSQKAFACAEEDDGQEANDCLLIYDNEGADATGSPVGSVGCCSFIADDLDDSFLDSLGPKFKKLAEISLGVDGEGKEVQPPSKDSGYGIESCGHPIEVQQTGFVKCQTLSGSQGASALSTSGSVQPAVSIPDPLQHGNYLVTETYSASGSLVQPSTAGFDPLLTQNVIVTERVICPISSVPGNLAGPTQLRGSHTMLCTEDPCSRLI
# PKD1 kinase inh = inhibitors of human PKD1 kinase. Q15139. PKD1 kinase fluorescence polarization assay. inhibition, % (no concentration beside the values). actives 0.056% (n = 200,000)
# VLA-4 mod pick = confirmation of allosteric modulators of human VLA-4 integrin. shares compounds with VLA-4 inh. U937 cells, HUTS-21 LIBS mAb binding, flow cytometry; LDV ligand present at threefold Kd. inhibition, % at 6.7 µM. actives 2% (n = 1,300). AID 2813; in the data active = inhibition above about 40%
# Numbers stand for hits; 0 = inactive; ? = inconclusive; - = no result shown; + = active, no number. Shown are actives, neighbours in structure and some others; about 1.8% of the full set was active somewhere. Cut-off read from the data, not from the text of the source, unless noted: active = inhibition above about 50%; inactive = the rest.
SMILES,LANA-H2B inh,VLA-4 inh,GRK2 inh,HDAC3 inhib,Pemphigus Ab inh,PKD1 kinase inh,VLA-4 mod pick
O=C(COC(=O)c1ccc(O)cc1)Nc1cc(C(F)(F)F)ccc1Cl,0,0,0,0,0,0,-
O=C(CSc1c2c(nc3ccccc13)CCCC2)NCc1ccco1,0,0,0,0,0,0,-
COc1ccc(OC)c(NC(=O)CSc2ncnc3sc(C)cc23)c1,-,-,-,-,0,-,-
CC1CN(C(=O)Cn2c(=O)oc3ccccc32)CC(C)O1 (stereo unspecified),0,0,0,0,0,-,0
Cc1ccc(S(=O)(=O)N2[C@@H](c3ccc4c(c3)OCO4)C(C(=O)O)=C[C@H]2CC2CCCC2)cc1,-,0,0,-,0,-,0
COCCNC(=O)C(c1ccc(F)cc1)N(C(=O)CCC(=O)Nc1nccs1)c1cccc(C)c1 (stereo unspecified),0,0,0,0,0,0,-
COc1cc(/C=C2/S/C(=N/S(=O)(=O)c3ccccc3)NC2=O)c([N+](=O)[O-])cc1OC,0,52,0,0,0,0,0
FC(F)(F)c1cccc(NC(=S)Nc2ccc(Cl)cc2Cl)c1,0,90,0,0,0,0,0
CNC(=O)COC(=O)COc1ccc2c(C)cc(=O)oc2c1,0,0,0,0,0,0,-
CC(=O)N1c2ccc(F)c(F)c2C[C@H]1C,0,0,0,0,0,-,-
CCN1CCN(c2nc(Nc3ccc(C)c(C)c3)nc(N)c2[N+](=O)[O-])CC1,0,0,0,0,0,0,-
NC(=O)CC(NC(=O)c1cccc(Br)c1)c1ccc(N2CCC(N3CCCCC3)CC2)c([N+](=O)[O-])c1 (stereo unspecified),0,56,0,0,-,-,0
CCOc1ccc(NC(=O)CN(c2ccc(OCC)cc2)S(=O)(=O)c2c(C)[nH]c(=O)[nH]c2=O)cc1,0,0,0,0,0,0,0
CCOC(=O)C(NC(=O)c1cccc(Cl)c1)(Nc1nnc(C)s1)C(F)(F)F (stereo unspecified),0,0,0,0,0,0,0
O=C(N1CCOCC1)N1CCC(NC(=O)C23CC4CC(CC(C4)C2)C3)CC1,0,52,0,0,0,0,0
O=C(N1CCN(c2ccccn2)CC1)N1c2ccccc2Sc2ccccc21,0,67,0,0,0,0,0
Cc1cccc(N(C(=O)CNC(=O)c2ccco2)C(C(=O)NC2CCCC2)c2cccnc2)c1C (stereo unspecified),0,0,0,0,-,-,-
C[C@]12CCC[C@H](O1)[C@H]([C@@H](O)c1ccccc1)O2,0,0,0,0,0,-,-
CCOC(=O)CSc1nc2sc(C)c(C)c2c(=O)n1C,0,0,0,0,-,0,-
CCC(=NCCc1c(C)[nH]c2ccc(C)cc12)C1=C(O)CC(c2ccccc2)CC1=O (stereo unspecified),0,0,0,0,0,0,0
CC(C)C(=O)Nc1cccc(NC(=S)NC(=O)c2cccs2)c1,0,0,0,0,0,-,-
O=C1C2C3C=CC(c4ccccc4)(C2C(=O)N1c1cccc(Cl)c1)C1C(=O)N(c2cccc(Cl)c2)C(=O)C31 (stereo unspecified),0,56.9,0,0,0,0,0
O=C(Nc1cccc(S(=O)(=O)NC2=NCCC2)c1)c1cc(Cl)ccc1[N+](=O)[O-],0,0,0,-,0,-,-
COc1ccc(NC(=O)C(CC(=O)O)C(C)c2ccccc2)cc1 (stereo unspecified),0,0,0,0,0,0,-
O=C(O)CCc1nc(-c2ccccc2)c(-c2ccccc2)o1,0,51,0,0,-,-,0
SMILES,LANA-H2B inh,VLA-4 inh,GRK2 inh,HDAC3 inhib,Pemphigus Ab inh,PKD1 kinase inh,VLA-4 mod pick
Cc1cc(C(=O)CN2CCCC(C)C2)c(C)n1-c1ccc(F)cc1 (stereo unspecified),0,0,0,0,-,0,0
COc1ccc(CCN2CC(C(=O)NC3CCOCC3)CCC2=O)cc1 (stereo unspecified),0,0,0,0,0,-,-
Cc1nc(NC(=O)c2ccc(-c3cc4ccccc4oc3=O)cc2)ccc1Br,0,0,0,0,-,0,0
O=C(OCC(=O)N1CCN(C(=O)c2ccco2)CC1)c1ccc(Cl)cc1,0,0,0,0,0,-,-
O=S1(=O)c2ccc(Br)cc2N2CCC[C@H]2CN1Cc1ccccc1,-,-,0,-,0,-,-
COc1cc2c(cc1NC(=O)COC(=O)[C@@H](NC(=O)c1ccccc1F)C(C)C)oc1ccccc12,0,-,0,0,0,0,-
CN(C)CC1CCCCC1OC(=O)c1ccc(Cl)cc1 (stereo unspecified),0,0,0,0,0,0,-
COc1ccc(NC(=O)c2cc(S(=O)(=O)N3CCc4ccccc43)cn2C)c(OC)c1,0,0,0,0,0,-,-
CCCCN(C(=O)Oc1ccccc1)C1CCS(=O)(=O)C1 (stereo unspecified),0,0,0,0,-,-,-
CC(=O)Nc1ccc(S(=O)(=O)NCCC(=O)OCc2csc(CC(=O)Nc3ccccc3C)n2)cc1,0,0,0,-,?,-,-
O=C(NCCc1ccccn1)c1nc(Cn2cc(Br)cn2)no1,0,0,0,0,0,-,-
Cc1ccc(-c2nn3c(C)nnc3c3ccccc23)cc1S(=O)(=O)NCCO,0,0,0,0,0,0,0
COc1ccccc1CC(=O)OC(C)C(=O)Nc1ccc(S(=O)(=O)N2CCCCC2)cc1 (stereo unspecified),0,54,0,0,0,-,0
COc1ccc(S(=O)(=O)N2CCOCC2)cc1NC(=O)CSc1cccc[n+]1[O-],0,0,0,0,0,-,-
Cc1ccc(NC(=O)CSCC(=O)N(C)CCOc2ccc(Cl)cc2)cc1,-,-,-,-,0,-,-
COC(=O)[C@@H]1[C@@H](C#N)C2(c3ccccc3-c3ccccc32)N(c2ccc(Cl)cc2)N1C#N,0,57.8,0,0,0,0,0
C=C(C)C(=O)N1CC2(CC(c3cccc(NC(=O)/C(C)=C\C)c3)=NO2)C[C@H]1C(N)=O (stereo partly specified),0,0,0,0,0,-,-
Cc1nc2nc(SCC(=O)c3cccc([N+](=O)[O-])c3)[nH]c2cc1Br,0,0,0,0,0,0,0
Cc1ccc(-c2nc3cc(Cl)ccc3o2)cc1,0,0,0,0,-,0,-
Cn1c(=O)n(CC(=O)NCC2CCCO2)c(=O)c2c3c(sc21)COC(C)(C)C3 (stereo unspecified),0,0,0,0,-,-,-
COc1ccccc1NS(=O)(=O)c1cc(NC(=O)CNC(=O)c2ccccc2)ccc1C,0,53,0,0,0,0,0
Cc1ccc(CNC(=O)CCS(=O)(=O)Cc2ccc(C)cc2)cc1,0,0,0,0,0,-,-
CCOC(=O)C1=C(C)C2C3C(=O)N(c4ccccc4C)C(=O)C3C1(C)C1C(=O)N(c3ccccc3C)C(=O)C21 (stereo unspecified),0,0,0,0,0,0,-
